About 8,600 (12%) of roughly 69,000 compounds showed an effect of 50% or more. What follows is part of a selection rich in strong results, with near analogues and random picks from the rest.
What follows are compounds tested on Plasmodium berghei (assay: Screen against P. berghei liver stage (PbLuc), transformed with Luciferase, at 10uM). Conditions: tested at 10 uM.
Type: functional, HepG2

Question: Which INHIBITION does the source give for `COc1ccc(C(=O)N2CCN(CCO)CC2)c(F)c1` here?
Answer: The INHIBITION was -61.4%.

Question: How did the INHIBITION turn out when `COC(=O)CNC(=O)c1nc(Cl)sc1C(C)C` was run?
Answer: Its INHIBITION is -17.6%.

Question: `Cn1nccc1CNC(=O)CCn1nc(C(F)(F)F)cc1C1CC1` was tested. Which INHIBITION did it give?
Answer: The INHIBITION was -49.3%.

Question: Which INHIBITION does the source give for `CN(c1ccncn1)C1CC2(CCN(C(=O)CCc3cccs3)C2)C1` (stereo not drawn) here?
Answer: The INHIBITION was 37.5%.

Question: With `Cc1ccccc1C1(C(=O)N2CCCC(n3cncn3)C2)CC1` (stereo not drawn) as the compound, how does the INHIBITION read?
Answer: The INHIBITION was 27.8%.

Question: `CN(Cc1cc2cc(F)ccc2[nH]1)C(=O)C1CC(=O)N(C2CCCC2)C1` (stereo not drawn) was tested. Which INHIBITION did it give?
Answer: The INHIBITION was 26.5%.

Question: Which INHIBITION does the source give for `Cn1cc(C(=O)N2CCCN(c3cccnn3)CC2)c2ccccc21` here?
Answer: Its INHIBITION is -0.532%.

Question: For `O=C(CCNc1ncccn1)N1CCCC(n2cccn2)C1` (stereo not drawn), which INHIBITION is on record?
Answer: The INHIBITION was 50.3%.

Question: `COc1ccc(-c2nnc(SC(C)C(=O)NC3CC3)[nH]2)c(OC)c1` (stereo not drawn) was tested. Which INHIBITION did it give?
Answer: Its INHIBITION is 37.1%.

Question: `COc1ccc(OC)c(CNC(=O)N2CCC(n3cncn3)CC2)c1` was tested. Which INHIBITION did it give?
Answer: The INHIBITION was 21%.

Question: For `CCn1cnc(NC(=O)N2CCC(c3ccc(Cl)cc3)C2)n1` (stereo not drawn), which INHIBITION is on record?
Answer: The INHIBITION was 58.2%.

Question: `Clc1ccc(CN(CCN2CCOCC2)Cc2cccnc2)cc1Cl` was tested. Which INHIBITION did it give?
Answer: The INHIBITION was 8.12%.

Question: For `COc1ccccc1CN1C[C@@H]2CN(C(C)=O)CCO[C@@H]2C1`, which INHIBITION is on record?
Answer: Its INHIBITION is 0.453%.

Question: With `Fc1cc(Oc2ccc(C(F)(F)F)cn2)cc(F)c1CN1CCCC1` as the compound, how does the INHIBITION read?
Answer: Its INHIBITION is 78.9%.

Question: Which INHIBITION does the source give for `Cn1ccnc(Sc2cccc(C#N)c2)c1=O` here?
Answer: The INHIBITION was 15%.

Question: For `O=C(O)C1(n2ccc(-c3ccco3)n2)CCN(Cc2ccccn2)CC1`, which INHIBITION is on record?
Answer: Its INHIBITION is 4.1%.

Question: For `O=C(c1ccncc1F)N1CCc2onc(COc3cccnc3)c2C1`, which INHIBITION is on record?
Answer: Its INHIBITION is 29.9%.

Question: For `O=C(CCN1CCCCO1)N1CCC(CO)(Cc2ccccc2)CC1`, which INHIBITION is on record?
Answer: Its INHIBITION is -9.44%.

Question: `O=C(O)C1(Cc2cccc(-c3cccs3)c2)CCCNC1` (stereo not drawn) was tested. Which INHIBITION did it give?
Answer: Its INHIBITION is 29.05%.

Question: With `CCOc1cccc(CCNC(=O)Cc2ccn[nH]2)n1` as the compound, how does the INHIBITION read?
Answer: The INHIBITION was 61.8%.

Question: With `Cc1nc(CN2CCOCC3(CCN(c4cnccn4)CC3)C2)cs1` as the compound, how does the INHIBITION read?
Answer: Its INHIBITION is -11.6%.

Question: With `Cc1ccc(S(=O)(=O)NC(=O)COc2cccc(C(N)=O)c2)s1` as the compound, how does the INHIBITION read?
Answer: The INHIBITION was 11.2%.

Question: With `Cc1nnc2n1CCN(c1nc3ccccc3o1)C2` as the compound, how does the INHIBITION read?
Answer: Its INHIBITION is 2.97%.

Question: How did the INHIBITION turn out when `O=S(=O)(c1ccccc1)N1C[C@@H]2CCCCN(Cc3cccs3)[C@@H]2C1` was run?
Answer: The INHIBITION was 11.8%.

Question: Which INHIBITION does the source give for `CN(C)c1nccc(NCc2cc(-c3cccs3)n[nH]2)n1` here?
Answer: The INHIBITION was 18.9%.

Question: Which INHIBITION does the source give for `COc1ccc(-c2cc(C3(O)CCCC3)on2)cc1` here?
Answer: The INHIBITION was -111%.

Question: `C[C@@H]1C[C@@H]2CCN(Cc3ccccn3)C[C@H]2O1` was tested. Which INHIBITION did it give?
Answer: Its INHIBITION is 55.5%.

Question: `Cc1cnnn1Cc1ncn2c1CN(Cc1cccs1)CCC2` was tested. Which INHIBITION did it give?
Answer: Its INHIBITION is 15.9%.

Question: How did the INHIBITION turn out when `c1ccc(-c2ncc3c(n2)C2(CCN(CC4CC4)C2)COC3)cc1` (stereo not drawn) was run?
Answer: Its INHIBITION is 66.2%.

Question: Which INHIBITION does the source give for `Cn1nc(-c2ccc(F)cc2)cc1C(=O)NCCn1ccnc1` here?
Answer: The INHIBITION was -0.232%.

Question: How did the INHIBITION turn out when `O=C1Nc2ccccc2CN(CC2CC2)C12CCNC2` (stereo not drawn) was run?
Answer: Its INHIBITION is 46.6%.

Question: For `O=C(CNC(=O)N1CCc2c([nH]c3ccc(Cl)cc23)C1)NCCCO`, which INHIBITION is on record?
Answer: Its INHIBITION is 4.25%.

Question: `Cc1ccc(CN2CCC3(CC2)CC(c2cccnc2)CO3)s1` (stereo not drawn) was tested. Which INHIBITION did it give?
Answer: The INHIBITION was 50.1%.

Question: For `CCc1ncc(C(=O)NCCNc2ncnc3sccc23)s1`, which INHIBITION is on record?
Answer: The INHIBITION was 96%.

Question: With `O=C1CCCN1C1CCCN(CCOc2ccc(F)cc2)C1` (stereo not drawn) as the compound, how does the INHIBITION read?
Answer: Its INHIBITION is 31.2%.

Question: Which INHIBITION does the source give for `CCOCCN1CCN(c2ccc(C#N)cn2)CC1CC` (stereo not drawn) here?
Answer: The INHIBITION was 2.91%.

Question: With `O=C(NCCCO)c1nnsc1-c1ccccc1` as the compound, how does the INHIBITION read?
Answer: Its INHIBITION is 46.6%.

Question: `COCC1CN(Cc2c(C)noc2C)Cc2ccnn2C1` (stereo not drawn) was tested. Which INHIBITION did it give?
Answer: Its INHIBITION is 15.9%.

Question: With `COc1ccccc1CNC(=O)C(C)N1CC(n2nc(C)cc2C)C1` (stereo not drawn) as the compound, how does the INHIBITION read?
Answer: The INHIBITION was 6.27%.

Question: With `O=S(=O)(c1cn[nH]c1)N1CCC(O)(CN2CCC(F)(F)CC2)C1` (stereo not drawn) as the compound, how does the INHIBITION read?
Answer: Its INHIBITION is -5.452%.

Question: How did the INHIBITION turn out when `Cc1cccc(NC(=O)CN(C)C(=O)c2ccc(-n3cccc3)nc2)n1` was run?
Answer: The INHIBITION was 8.08%.

Question: Which INHIBITION does the source give for `Cc1nc(CN)cc(N2CCC(O)(c3ccc(Cl)cc3)CC2)n1` here?
Answer: Its INHIBITION is 3.82%.

Question: Which INHIBITION does the source give for `O=C(N1CCCC1)N1CC[C@H]2[C@H]1CCN2c1ncccn1` here?
Answer: Its INHIBITION is 19.8%.

Question: With `CS(=O)(=O)N1CC2(CCN(C3CCCCC3)C2)Cc2ccccc21` (stereo not drawn) as the compound, how does the INHIBITION read?
Answer: The INHIBITION was 40.8%.

Question: `Cc1nc(NCCSc2cnn[nH]2)c2c(C)noc2n1` was tested. Which INHIBITION did it give?
Answer: The INHIBITION was 1.56%.

Question: How did the INHIBITION turn out when `CS(=O)(=O)N1CC(=O)N(CCCc2ccccc2)CC(O)C1` (stereo not drawn) was run?
Answer: The INHIBITION was 42.7%.

Question: Which INHIBITION does the source give for `CN(C)C(=O)COC1COC2(CCN(S(C)(=O)=O)CC2)C1` (stereo not drawn) here?
Answer: The INHIBITION was 37%.

Question: `CN(CCCNC(=O)c1ccc(C#N)cc1)CC(F)(F)F` was tested. Which INHIBITION did it give?
Answer: The INHIBITION was 21.8%.

Question: How did the INHIBITION turn out when `COCCC(=O)N1CCC(c2nc(O)cc(-c3ccncc3)n2)C1` (stereo not drawn) was run?
Answer: The INHIBITION was -0.902%.

Question: Which INHIBITION does the source give for `COc1ccc(NC(C)=O)cc1OCc1cccnc1` here?
Answer: The INHIBITION was 66.5%.

Question: `N#CC(NC(=O)CNC(=O)c1ccccc1)c1ccsc1` (stereo not drawn) was tested. Which INHIBITION did it give?
Answer: The INHIBITION was 18.5%.

Question: Which INHIBITION does the source give for `COCCC(=O)N1C[C@@H](c2ccccc2F)[C@@]2(CCCC(=O)N2)C1` here?
Answer: Its INHIBITION is 29.5%.

Question: For `CCCN1CCC(CNC(=O)C2(c3ccccc3)CCC2)C1` (stereo not drawn), which INHIBITION is on record?
Answer: The INHIBITION was 42.9%.

Question: How did the INHIBITION turn out when `CC(OCC1CC1)C(=O)N1CCCN(Cc2nccn2C(C)C)CC1` (stereo not drawn) was run?
Answer: Its INHIBITION is 46.2%.

Question: How did the INHIBITION turn out when `CN1CCCC[C@@H]2[C@H]1[C@@H](c1ccccc1)CCN2C(=O)c1cnccn1` was run?
Answer: The INHIBITION was 46.1%.

Question: For `CCN1CC(COC(=O)c2cc(Br)ccc2F)CC1=O` (stereo not drawn), which INHIBITION is on record?
Answer: The INHIBITION was 8.4%.

Question: Which INHIBITION does the source give for `CC(CN1CCOCC1)NC(=O)N1CCN(S(C)(=O)=O)CC1` (stereo not drawn) here?
Answer: The INHIBITION was -34.4%.

Question: Which INHIBITION does the source give for `Cc1noc(C)c1C(=O)N1CCCN(C)c2ccc(Cl)cc21` here?
Answer: Its INHIBITION is 19.7%.

Question: How did the INHIBITION turn out when `O=C(CC1CC1)N1CCC2(CC1)CN(c1ncccn1)CCO2` was run?
Answer: Its INHIBITION is 50%.

Question: With `CC(=O)c1cccc(OCCCC(=O)N(C)Cc2cscn2)c1` as the compound, how does the INHIBITION read?
Answer: The INHIBITION was 5.68%.

Question: `CC(=O)N1Cc2nccn2CC(CNC(=O)c2cccnc2)C1` (stereo not drawn) was tested. Which INHIBITION did it give?
Answer: The INHIBITION was -48.4%.

Question: Which INHIBITION does the source give for `Cc1ccc(N2CC[C@H]3OCC[C@@]3(C(=O)N3CCCC3)C2)nn1` here?
Answer: The INHIBITION was 40.1%.

Question: For `CC(C)OCc1ccc(CNc2cncc(-n3cccn3)n2)cc1`, which INHIBITION is on record?
Answer: Its INHIBITION is 80.6%.

Question: Which INHIBITION does the source give for `CCOc1ccc(Br)cc1C1CCCCN1` (stereo not drawn) here?
Answer: Its INHIBITION is 18.4%.

Question: For `CC(C)c1nnc2n1CC(CNC/C=C/c1ccccc1)CC2` (stereo not drawn), which INHIBITION is on record?
Answer: Its INHIBITION is 51.3%.

Question: With `COCCNS(=O)(=O)c1cccc(CSC)c1` as the compound, how does the INHIBITION read?
Answer: The INHIBITION was 20.2%.

Question: For `CN(C)C(=O)N1CCN(Cc2cnn(C)c2)CC2(CNC(=O)C2)C1` (stereo not drawn), which INHIBITION is on record?
Answer: The INHIBITION was 17.6%.

Question: Which INHIBITION does the source give for `Cc1cccc(C(=O)N2CC[C@H]3C[C@@H](C)O[C@@H]3C2)n1` here?
Answer: Its INHIBITION is 7.31%.
